Bioassay records from PubChem BioAssay.
Only a selection was taken, and hits are over-represented in it overall.
PL synth Enamine = animal cell phospholipid biosynthesis inhibition, Enamine screen. ZR-82 CHO cells, pyrene fatty acid UV survival, CellTiter Blue; peroxisome-deficient CHO-K1 mutant line; plus DGAT-1, DGAT-2 and ACAT inhibitors. calls only at 10 µM. actives 0.4% (n = 20,000). AID 1347385;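 active = cell survival signal 2 SD away from solvent-only control wells, confirmed on one or two retests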;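 also: 3 h compound exposure then viability read about one day after UV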
* hit, by the source's call; i = inactive; + = active, no number.

SMILES	PL synth Enamine
CN(C)C=Nc1cnn(-c2ccccc2)c(=O)c1Cl	i
CN(C)c1ccc(/C=C/c2cccc[n+]2C)cc1	i
Cc1cc([N+](=O)[O-])ccc1NP1(=O)/C(=C2/N(C)c3ccccc3C2(C)C)C=NN1c1ccccc1 (stereo not drawn)	i
CN(C)c1ccc(N=Cc2cc([N+](=O)[O-])ccc2OC(F)F)cc1	i
CN=c1scc(-c2ccc(OC(F)F)cc2)n1/N=C/c1cc(OC)c(O)c(OC)c1	i
CN1/C(=C\C=N\N=C2c3ccccc3-c3ccccc32)C(C)(C)c2ccccc21	+
Cc1[nH]c2ccccc2c1C(c1c(C)[nH]c2ccccc12)C(C)C	i
CCOC(=O)c1sc(N=Nc2[nH]c(C)c(C(=O)OCC)c2C)c(C(=O)OCC)c1C	+
Fc1ccc(/C=N/Nc2nncc3ccccc23)cc1F	i
O=C(O)C12Nc3ccccc3C(C(=O)O)(Nc3ccccc31)O2	i
NC(=S)N/N=C/c1c[nH]c2ccccc12	i
O=[N+]([O-])c1cc(S(=O)(=O)N/N=C2\CCc3ccccc32)ccc1Cl	i
Cc1c(C(=O)OCC(=O)c2ccc(Cl)s2)sc2nc3n(c(=O)c12)CCC3	i
NC(=O)CSc1nnc(-c2c[nH]c3ccccc23)n1CC1CCCO1 (stereo not drawn)	i
CN1/C(=C\C=Nc2ccccc2N)C(C)(C)c2ccccc21	+
Cc1ccc(-c2nnc(N/N=C/c3c(-c4ccccc4)nc4ccccn34)c3ccccc23)cc1C	+
Cc1sc2ncn(CC(=O)OC(C)(C)C)c(=O)c2c1C	i
CCOC(=O)c1sc(N=Nc2c(O)[nH]c(=S)[nH]c2=O)c(C(=O)OCC)c1C	i
O=C(OCc1cc(=O)n2cc(Br)ccc2n1)c1ccco1	i
FC(F)(F)c1cc(NC(=S)Nc2ccc(Cl)c(Cl)c2)ccc1Cl	+
Brc1cc(Br)c2cccnc2c1OCc1nc2ccccc2s1	i
c1cc2c(cc1-c1csc(N3CCOCC3)n1)OCCO2	i
C=CCn1c(SCC(=O)c2[nH]c(C)c(C(C)=O)c2C)nc2sc3c(c2c1=O)CCC3	i
Cc1cc(C(=O)OCc2nc(-c3cccs3)no2)c(C)n1C1CC1	i
O=C(CSc1nccc(=O)[nH]1)CSc1nccc(=O)[nH]1	i
SMILES	PL synth Enamine
NC(=O)N/N=C1\CCS(=O)(=O)c2ccc(F)cc21	i
CC1=CC(=O)C(C(=O)/C=C/c2ccsc2)C(=O)O1 (stereo not drawn)	i
Cc1[nH]c2ccccc2c1/C=N/n1c(-c2cc3ccccc3o2)csc1=NC1CC1	i
O=S1(=O)CC/C(=N/Nc2nc3ccccc3s2)c2cc(F)ccc21	+
Cc1ccc(N=Nc2cc(C(C)(C)C)cc(Br)c2O)cc1	+
Brc1ccc(-c2nc(-c3ccccc3)c3ccccn23)cc1	i
CCN(CC)S(=O)(=O)c1ccc(N=Nc2c(O)[nH]c3c(C)cc(C)cc23)nc1	i
Clc1ccc2nc(N/N=C/c3ccc4ncccc4c3)nc(-c3ccccc3)c2c1	i
Cn1c(-c2ccccc2)c(/C=N/Nc2nncc3ccccc23)c2ccccc21	+
O=C1/C(=N/NC(=S)NCC2CCCO2)c2cccc3cccc1c23 (stereo not drawn)	i
Cc1sc2ncnc(NC3CCC(O)CC3)c2c1C (stereo not drawn)	i
Brc1ccc(C2=CC(c3ccc(Br)cc3)n3nnnc3N2)cc1 (stereo not drawn)	i
COC(=O)C(CCSC)NC(=O)NC1CCCCC1 (stereo not drawn)	i
O=[N+]([O-])c1cccc(NN=C2c3ccccc3-c3ccccc32)c1	i
Clc1cccc(NN=C2c3ccccc3-c3ccccc32)c1	+
FC(F)Sc1ccc(NC(=S)NC2CCC(NC(=S)Nc3ccc(SC(F)F)cc3)CC2)cc1 (stereo not drawn)	i
CCNC(=S)N/N=C(\C)c1cccs1	i
Nc1ncc(Cc2ccc(F)cc2)s1	i
CN(C)C(CNc1ncnc2sccc12)c1cccs1 (stereo not drawn)	i
O=[N+]([O-])c1ccc(N/N=C2\CCc3ccccc32)cc1	+
CN(Cc1ccc(Cl)s1)Cc1cc2c(cc1O)CCC2	i
O=C(O)Cc1cc(=O)[nH]c(=O)[nH]1	i
Cc1[nH]c2ccccc2c1N=Nc1ccc(F)cc1	+
c1ccc(NN=C(N=Nc2nn[nH]n2)c2ccccc2)cc1	i
Cc1[nH]c2ccccc2c1N=Nc1ccc(SC(F)F)cc1	+
SMILES	PL synth Enamine
O=C(O)CC1Sc2ccccc2NC1=O (stereo not drawn)	i
c1cnc(N2CCN(Cc3csc(-c4cccs4)n3)CC2)nc1	i
Clc1ccc(N=C2SCCN2C2CCCCC2)cc1	i
O=S(=O)(N/N=C/c1c[nH]c2ccccc12)c1ccc(Br)cc1	i
Cc1ccc(C)c(N=Nc2c(C)[nH]c3ccccc23)c1	+
O=S1(=O)CC/C(=N/Nc2ccc(Cl)cc2)c2cc(F)ccc21	+
CN1/C(=C2\C=NN(c3ccccc3)P2(=Nc2cc(Cl)ccc2Cl)N2CCOCC2)C(C)(C)c2ccccc21 (stereo not drawn)	i
CCCCNC(=O)CN1CCN(C(=O)CCc2c(C)noc2C)CC1	i
c1ccc2c(N=Nc3c4[nH]c5ccccc5nc-4c4ccccc34)cccc2c1	i
O=S(=O)(Nc1ccc2c(c1)OCCO2)c1ccc2c(c1)CCCC2	i
NC1=C(c2nc3ccccc3s2)CC(c2ccccc2)O1 (stereo not drawn)	i
Cc1nn(-c2ccccc2)c(N)c1N=Nc1ccccc1OC(F)F	+
Cc1nc(Cc2nnc(SCC(=O)c3cc(C)n(C)c3C)o2)cs1	i
CN1/C(=C\C=Nc2ccccc2I)C(C)(C)c2ccccc21	i
C(=N\N(c1ccccc1)c1ccccc1)/c1cn(-c2ccccc2)nc1-c1cc2ccccc2o1	i
O=c1[nH]nc(SCc2nc3ccccc3c(=O)[nH]2)c(=O)[nH]1	i
O=P(c1ccccc1)(c1ccccc1)C(NS(=O)(=O)c1ccccc1)c1ccccc1 (stereo not drawn)	i
CC(C)(C)C1CCC(C(=O)OCC(=O)N2CCNC2=O)CC1 (stereo not drawn)	i
CN1/C(=C\C=Nc2ccc(I)cc2)C(C)(C)c2ccccc21	i
Fc1ccc(F)c(Nc2nc(CSc3ccc(Cl)cc3)nc3sc4c(c23)CCC4)c1	i
CC(NC(=O)CC12CC3CC(CC(Br)(C3)C1)C2)C12CC3CC(CC(C3)C1)C2 (stereo not drawn)	i
O=S(=O)(Nc1ccc2c(c1)CCC2)c1ccc(F)cc1	i
Cn1cnc2c1c(=O)n(CCCSc1nnnn1Cc1cccs1)c(=O)n2C	i
CN(C)S(=O)(=O)c1ccc(Cl)c(N=Nc2sc(N)nc2-c2cc(F)ccc2F)c1	i
CN(C)c1ccc(C=Nc2ccc(N=Cc3ccc(N(C)C)cc3)cc2)cc1	i
SMILES	PL synth Enamine
COCCNC(=S)N/N=C/c1cccs1	i
O=[N+]([O-])c1ccc2[nH]c(O)c(N=Nc3ccc(Cl)c(Cl)c3)c2c1	i
Nc1nc(CSc2ccc3ccccc3n2)nc2ccccc12	i
C/C(=N\n1c(-c2ccc(OC(F)F)cc2)csc1=NC(C)C)c1ccc(-n2ccnc2)cc1	+
CN(C)c1ccc(N=Cc2sc3ccccc3c2Cl)cc1	i
Oc1ccc2ccccc2c1N=Nc1ccc2c(c1)OCCO2	+
Fc1ccc2[nH]c(-c3ccccc3)c(-c3nc4ccccc4[nH]3)c2c1	i
CC1CCCC/C1=N\NC(=S)NC1CCCCC1 (stereo not drawn)	i
CN(C)P(=Nc1ccc([N+](=O)[O-])cc1Br)(N(C)C)C(C)(C)C	i
O=C(CCn1c(=O)oc2ccccc21)OCCCn1c(=O)[nH]c2ccccc21	i
CCOC(=O)c1c(N)oc(C)c1C(C)=O	i
